This is a sample that favours compounds with a hit; in the whole collection about 13% have one here.
Lassa entry inh = inhibitors of Lassa virus binding or cell entry; Lassa virus pseudotype entry inhibition, cell reporter; Potency, µM (doses to about 37.9 µM), usual class: inhibitors; actives 1.2% (n = 300,000); AID 540256; calls by dose curve; tested in HEK293 cells; further: nearly all actives have a fitted effect of over 50% in size
HCV inh = HCV inhibition; Huh7.5.1 HCVcc-Cre infection, luciferase reporter, 44 h; Potency, µM (top dose mostly 41.8 µM), most hits filed as inhibitors; actives 3.4% (n = 340,000); AID 651820; active means well fitted inhibition curve with a large enough effect; inconclusive means small, poorly fitted or top-dose-only effect, or another doubt; inactive means no such curve, though single readings can be large or run the other way
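A cell-based infection assay in which seeded cells (1,000 per well) receive test compound after 4 h, are inoculated with HCVcc-Cre at approximately 0.5 moi, and are incubated 44 h before luminescence detection.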
Shiga inhibitor = blocks Shiga toxin action in Vero cells | actives 9.2% (n = 290,000) | inhibition, % at 38.7 µM | Vero cells, Shiga toxin protein synthesis inhibition reporter | AID 2315; in the data active means inhibition mostly above about 28%, no sharp cut-off; inactive means mostly below about 43%
CHX counter = affects cycloheximide protein synthesis inhibition readout, counter-screen | cell reporter, cycloheximide protein synthesis inhibition counterscreen | max response, % | actives 12% (n = 300,000) | AID 2314; in the data active means max response mostly above about 13%, no sharp cut-off; inactive means mostly below about 14%; further: read at 38.3 µM for the half of the compounds with a filed dose
FMDV antiviral = foot and mouth disease virus antiviral activity; actives 1.2% (n = 410,000); FMDV antiviral cell-based qHTS; Potency, µM (series often up to 57.9 µM), usual class: inhibitors; AID 1159524; calls by dose curve; tested in HEK293T cells; further: read-out not given here; nearly all actives have a fitted effect of over 45% in size
MARV entry inh = inhibitors of Marburg virus binding or cell entry; actives 1.8% (n = 300,000); Marburg virus pseudotyped entry inhibition, cell reporter; Potency, µM (highest dose often 37.8 µM), actives largely listed as inhibitors; calls by dose curve; tested in HEK293 cells
A number is an active result; – = inactive; ? = inconclusive; · = not tested or not shown; + = active, no number; [ ] = dose if it differs, or a comment.

SMILES	Lassa entry inh	HCV inh	Shiga inhibitor	CHX counter	FMDV antiviral	MARV entry inh
C=CCSc1nnc(NC(=O)C2CSC3(C)CCC(=O)N23)s1 (centres undefined)	–	–	·	·	–	–
CC(=O)c1ccc(N2CCN(CC(=O)N(CC(C)C)c3c(N)n(CC(C)C)c(=O)[nH]c3=O)CC2)cc1	?	–	–	12.5	–	–
CCc1ccccc1NC(=O)CSc1ncc(S(=O)(=O)c2ccccc2)c(=O)[nH]1	·	·	·	·	–	–
CCNc1nc2c(c(=O)[nH]c(=O)n2C)n1CCCc1ccccc1	·	–	·	–	–	·
Cc1ccc2c(c1)sc[n+]2Cc1ccccc1	–	10µM	82	42	–	?
COc1ccc(CNC(=O)c2ccc(C(C)C)cc2)cc1	?	–	157	46	–	–
COc1ccc(COC(=O)N/N=C(\C)CC(=O)Nc2c(C)cc(C)cc2C)cc1	7.3µM	–	–	–	–	–
O=C(CCc1ccc(O)cc1)c1c(O)cc(O)cc1O	?	–[8.37 µM]	–	20	–	?
O=C1C2CCC(C(O)C2)N1Cc1ccccc1 (centres undefined)	–	–	–	–	–	–
CC(C)CCC[C@@H](C)[C@H]1CC[C@H]2[C@@H]3CC=C4CC(O)CC[C@]4(C)[C@H]3CC[C@]12C (some centres undefined)	·	·	–	–	·	·
CN(C)/C=C1/Sc2ccccc2C1=O	–	–	–	32	–	–
COC(=O)C1=C(c2ccccc2OCc2ccccc2)C[C@@H]2CC[C@H]1N2C(=O)NCc1ccc(N(C)C)cc1	·	?	·	·	–	·
CCOc1ccc(-c2cc(CCCC(=O)NCCc3ccc(OCC)c(OCC)c3)no2)cc1	?	·	·	·	–	?
NC(=O)C1CCN(c2nc(-c3cccnc3)cs2)CC1	·	·	·	·	–	·
Cc1ccsc1C(=O)C1CCCN(Cc2cccc(OCCO)c2)C1 (centres undefined)	–	–	–	–	–	?
CCNC(=O)C1(C)CCN(Cc2ccccc2C#N)C1 (centres undefined)	·	·	·	·	–	·
CC(C)c1ccc(/C=C(\c2nc3ccccc3[nH]2)S(=O)(=O)c2ccccc2)cc1	?	13µM	–	18	10µM	?
Cc1ccc(-c2cc(C(F)(F)F)n3nc(-c4ccc(Cl)cc4)cc3n2)cc1	–	·	·	·	–	–
O=C(Nc1ccccc1)c1cc(C2CCCN(C(=O)CCc3ccccc3)C2)on1 (centres undefined)	·	·	·	·	–	·
COc1ccccc1NC(CC(=O)c1ccccc1)C(=O)OCC(=O)c1ccc(C)cc1 (centres undefined)	–	–	73	33	–	–
Cc1ccsc1CN(C)CC(=O)Nc1ccc([N+](=O)[O-])cc1Cl	?	13µM	–	–	–	10µM
COc1ccc(CNC(=O)c2ccc(C)o2)cc1	–	–	–	13	–	–
CCOC(=O)c1[nH]c(C)c(C(=O)OCC(=O)N2CCc3ccccc32)c1C	–	–	–	–	–	?
Nc1ncnc2c1ncn2[C@@H]1O[C@H](CNCc2ccc(-c3cc(C(F)(F)F)ccc3Cl)o2)[C@@H](O)[C@H]1O	·	35µM	·	·	–	·
COc1cc2c(cc1NC(=O)c1ccc(C)c([N+](=O)[O-])c1)oc1ccccc12	–	?	–	–	–	?
SMILES	Lassa entry inh	HCV inh	Shiga inhibitor	CHX counter	FMDV antiviral	MARV entry inh
Cc1ccc(C2(C)NC(=O)N(CC(=O)N3CCc4ccccc43)C2=O)cc1 (centres undefined)	–	–	·	·	–	?
CCC(c1ccc(O)c(O)c1)C(CC)c1ccc(O)c(O)c1 (centres undefined)	?	12.6µM	·	·	–	?
O=C(Nc1ccc(N2CCOCC2)nc1)c1ccc(C(F)(F)F)cc1	?	7.08µM	–	–	8.91µM	–
O=C(c1ccc(S(=O)(=O)NCc2ccco2)cc1)N1CCN(Cc2ccccc2)CC1	?	?	–	–	–	–
CC(=O)Nc1cc(C)c2nc(NC(C)=O)sc2c1	–	–	60	30	–	–
O=c1[nH]c(=S)[nH]c(O)c1N=Nc1ccc(SC(F)F)cc1	3.98µM	–	–	32.8	–	?
COc1ccc(COC(=O)N/N=C(\C)CC(=O)NCc2ccc(Cl)cc2)cc1	?	–	–	–	–	–
CCOc1ccc(CCNC(=O)Cc2ccc(NC(=O)C3=C(C)OCCS3)cc2)cc1	·	–	47	–	–	·
CC(C)(C)N(NC(=O)c1ccccc1)C(=O)c1cccc(C(=O)N(NC(=O)c2ccccc2)C(C)(C)C)c1	–	–	–	–	–	?
Cc1cc(-c2ccccc2)nc2c(Br)c(C(=O)O)nn12	·	–	·	·	–	·
CCC(NC(C)C)C(O)c1ccc(O)c(O)c1 (centres undefined)	?	–[8.37 µM]	–	–	–	–
COc1ccccc1NC(CC(=O)c1ccccc1)C(=O)OCC(=O)c1ccc(Br)cc1 (centres undefined)	–	–	115	102	–	?
Cc1ccc(NC(=O)CNc2ccccc2N2CCCC2=O)cc1S(=O)(=O)N1CCOCC1	–	?	·	·	–	?
Cc1ccc(NC(=O)CN2CCCCCC2)cc1[N+](=O)[O-]	–	–	103	42	–	–
Cc1cc(NC(=O)CCC(=O)N(Cc2cccs2)C(C(=O)NC2CCCC2)c2ccccc2)no1 (centres undefined)	–	?	–	–	?	11µM
Cc1ccc(C(=O)OCC(=O)N2CCCC2)cc1	–	–	47	43	–	?
Fc1ccccc1COc1ccc(Br)cc1CNCc1ccncc1	–	–	–	–	31.6µM	?
O=C(CN1CCCCC1)NCC(=O)Nc1ccc(Br)cc1C(=O)c1ccccc1	?	11µM	–	–	–	?
Cc1ccc(/C=N/NC(=O)c2ccncc2)s1	–	–	–	–	–	–
COc1ccc(NC(=O)NCCN2C(=O)C3C4C=CC(C4)C3C2=O)cc1 (centres undefined)	–	–	60	32	–	?
CC(C)=CCC/C(C)=C/CO/N=C1\C[C@@H](O)[C@@H](O)[C@@H]2[C@@H]3C(=O)N(c4cccc(Oc5ccccc5)c4)C(=O)[C@@H]3CC[C@@H]12	·	·	·	·	·	–
Cc1ccc(NC(=O)C2CCCCC2)cc1C	·	–	·	·	–	·
CCc1c(C)[nH]n(-c2nc(-c3cccc([N+](=O)[O-])c3)cs2)c1=O	–	–	23	22	?	–
O=S(=O)(c1cccc(C(F)(F)F)c1)N1CCC(c2nc3ccccc3[nH]2)CC1	–	–	–	–	–	?
Cc1cc(C)c2c(C)c(C(=O)NCc3ccc(S(N)(=O)=O)cc3)oc2c1	–	–	–	–	–	?
CN(C)c1ccc(CC(=O)N2CCCC(c3cc(C(=O)Nc4ccc(C(C)(C)C)cc4)no3)C2)cc1 (centres undefined)	·	·	·	·	18µM	·
CCOC(=O)c1ccccc1N/C=C/C(=O)c1cccs1	–	?	155.9	74.1	–	?
O=C(OCC(=O)N1CCc2ccccc21)c1ccccc1F	–	–	113	45	–	–

Assay outcomes deposited in PubChem by National Center for Advancing Translational Sciences (NCATS).
